LRH-1 inv ag: LRH-1 (NR5A2) inverse agonists, primary screen, cell-based, luminescence, HEK293T, StAR-luciferase reporter; Nuclear receptor subfamily 5 group A member 2 (Homo sapiens), O00482; LRH-1 transfected, 24 h; inhibition, % at 3.6 µM; 360,000 tested, 0.13% active; AID 602396, 2012;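 active means inhibition above the mean inhibition of all tested compounds plus 3 SD, cut at about 73% in these data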;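 further: 0% = DMSO wells and 100% = reporter-only cells lacking LRH-1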
NCOA2 inhibitor: inhibition of GAL4-SRC2 driven luciferase reporter, primary screen, SRC2 inhibitor project, cell-based, luminescence; HEK293 GAL4-SRC2 luciferase reporter; inhibition, % at 9 µM; 370,000 tested, 0.17% active; AID 651957, 2012;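 active means inhibition above the mean inhibition of all tested compounds plus 3 SD, set per campaign, cut at about 52% in these data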;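 further: 0% = DMSO treated cells and 100% = cells given Gossypol at 36 µM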
GalR3 antagonist: GalR3 antagonists in HEK293 cells, primary screen, cell-based, fluorescence readout; inhibition, % at 3 µM; 360,000 tested, 0.44% active; HEK293 GalR3-CNG cAMP membrane potential fluorescence; galR3 body fused to GalR1 C-terminus;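 active means inhibition above the screen-wide average plus 3 SD, cut at about 13% in these data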;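 further: forskolin and galanin both at EC90 stimulate the cells; cAMP rise reported by CNG channel membrane potential dye signal; 0% = forskolin plus galanin with DMSO and 100% = forskolin alone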
Target sequence (O60755 1-299 limits assumed): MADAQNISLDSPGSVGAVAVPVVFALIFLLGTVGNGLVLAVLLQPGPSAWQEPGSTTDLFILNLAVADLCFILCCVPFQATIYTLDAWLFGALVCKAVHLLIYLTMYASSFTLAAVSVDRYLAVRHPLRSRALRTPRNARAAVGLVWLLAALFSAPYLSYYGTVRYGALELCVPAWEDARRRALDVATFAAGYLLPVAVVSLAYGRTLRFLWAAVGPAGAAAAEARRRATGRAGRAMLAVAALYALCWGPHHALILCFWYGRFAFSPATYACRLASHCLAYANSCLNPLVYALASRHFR
COUP-TFII inh: NR2F2 transcriptional activity inhibitors, primary screen, cell-based, luciferase reporter, HEK293T, luminescence; COUP transcription factor 2 (Homo sapiens), P24468; inhibition, % at 8.6 µM; HEK293T NGFI-A luciferase reporter; 370,000 tested, 0.7% active;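 active means inhibition above a per-plate cutoff, mean inhibition of test wells between control levels plus 3 SD, cut at about 38% in these data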;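 further: cells cotransfected with COUP-TFII expression vector driving the NGFI-A reporter; 0% = median of COUP-TF2 test wells and 100% = reporter-only cells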
NCOA3 inh: SRC3 coactivator transcriptional activity inhibitors, primary screen, cell-based, luminescence. Nuclear receptor coactivator 3 (Homo sapiens), Q9Y6Q9. HEK293 GAL4-SRC3 luciferase reporter. inhibition, % at 3.6 µM. 360,000 tested, 0.17% active. AID 588352, 2011;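 active means inhibition above a per-campaign cutoff, the mean of all compounds plus 3 SD, cut at about 60% in these data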;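 further: 0% = DMSO-treated cells and 100% = gossypol-treated cells at 36 µM; higher means less SRC3-driven luciferase light from the GAL4 reporter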
SRC1 inh: SRC1 coactivator transcriptional activity inhibitors, primary screen, cell-based, luminescence; Nuclear receptor coactivator 1 (Homo sapiens), Q15788; HEK293 GAL4-SRC1 luciferase reporter; inhibition, % at 3.6 µM; 360,000 tested, 0.12% active; AID 588354, 2011;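 active means inhibition above the campaign mean plus 3 SD, with each screening campaign given its own cutoff, cut at about 60% in these data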;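 further: 0% = DMSO treated cells and 100% = gossypol at 36 µM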
GalR3 antag conf: GalR3 antagonist hit confirmation, cell-based, fluorescence, triplicate. shares compounds with GalR3 antagonist. HEK293 GalR3 CNG cAMP biosensor, membrane potential fluorescence; galR3 fused to GalR1 carboxy tail; challenged with forskolin and galanin at EC90. inhibition, % at 3 µM. 1,600 tested, 59% active;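 active means inhibition above the primary screen's cutoff, the mean inhibition of all screened compounds plus 3 SD, cut at about 13% in these data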;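 further: 0% = forskolin plus galanin and 100% = forskolin alone with DMSO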
CNG parental: nonspecific cAMP agonists in parental HEK-CNG cells, counter-screen for GalR3 antagonist project, cell-based, fluorescence, high throughput | 1,600 tested, 10% active | HEK293-CNG parental cells, cAMP membrane potential fluorescence; normalised: DMSO wells 0%, forskolin wells 100% | shares compounds with GalR3 antagonist | activation, % at 3 µM; in the data active means activation above about 1.3%
Numbers without * were called inactive; . = no result shown. Shown are actives, neighbours in structure and some others; about 1.1% of the full set was active somewhere.

SMILES	LRH-1 inv ag	NCOA2 inhibitor	GalR3 antagonist	COUP-TFII inh	NCOA3 inh	SRC1 inh	GalR3 antag conf	CNG parental
Cc1cc(NC(=O)COC(=O)C(Cc2ccccc2)NC(=O)c2ccco2)no1 (stereo not drawn)	4	-9	13*	12	5	5	14*	0
CCN(CC)c1ccc(/C=C(/C#N)C(=O)NC(C)C)o1	-11	13	13*	8	-8	-27	-2	0
O=C(NCc1ccccn1)Nc1cccc([N+](=O)[O-])c1	-11	-7	-1	13	-16	10	.	.
COc1cc(NC(=O)COC(=O)C2CC2)c(C)cc1[N+](=O)[O-]	21	-28	-9	-10	9	-9	.	.
O=C(NC(Nc1ncc(S(=O)(=O)c2ccc([N+](=O)[O-])cc2)s1)(C(F)(F)F)C(F)(F)F)c1ccc(Cl)cc1	-8	11	73*	25	14	14	41*	0
CCN(CC)c1ccc(S(=O)(=O)Nc2cc(Cl)ccc2Cl)cc1NC(=S)NC(=O)C1CCCC1	-4	11	-4	14	7	5	.	.
COc1ccc(Br)cc1S(=O)(=O)NNC(=O)c1c(C)nc2ccccn12	-7	-18	-2	4	11	11	.	.
O=c1cc(-c2ccccc2)[nH]c2ccc(F)cc12	-6	7	20*	-86	-1	-37	5	1
COc1cccc(-c2c(-c3cc(OC)cc(OC)c3)n(C)c3ccc(-c4ccc5[nH]ccc5c4)cc23)c1	-7	-16	-2	-8	-6	3	.	.
COc1ccc(CCNC(=O)CSc2ccc(-c3ccco3)nn2)cc1	10	-42	13*	4	8	-16	6	0
Cc1[nH]nc(NCCO)c1[N+](=O)[O-]	12	-14	.	12	2	-24	69*	-1
O=C(Cc1ccsc1)N1CCc2c([nH]c3ccccc23)C1c1ccccn1 (stereo not drawn)	5	-15	16*	8	2	-23	-1	0
COc1cc(/C=C2\SC(=Nc3c(C)n(C)n(-c4ccccc4)c3=O)NC2=O)ccc1O	5	-17	31*	3	9	-9	34*	0
Cc1oc2c(c1C(=O)O)C(=O)c1ccccc1C2=O	14	-24	1	3	11	1	.	.
Cn1c(Cn2c(=O)sc3ccccc32)nnc1SCC(N)=O	4	-13	-1	-8	-8	-4	.	.
Cn1c(=O)c2c(nc(NCc3cccnc3)n2Cc2ccc(Cl)cc2)n(C)c1=O	-2	21	24*	4	14	-7	9	1
CCOC(=O)c1cccc(NS(=O)(=O)c2c(C)[nH]c(=O)[nH]c2=O)c1	1	10	-6	-6	0	3	.	.
Cc1ccnc(NS(=O)(=O)c2ccc(NC(=O)C3CCCO3)cc2)n1 (stereo not drawn)	-4	-5	-1	2	-6	-20	.	.
CCOC(=O)c1oc2c(c1C)/C(=N/O)CCC2	-10	-23	13*	-46	-31	-34	2	0
O=C(NCCN1CCOCC1)c1cc(-c2ccccc2)on1	4	-82	-3	24	-63	-64	.	.
COc1ccc(-c2nc(C#N)c(NC(C)c3ccccc3)o2)cc1OC (stereo not drawn)	-5	-15	20*	-13	2	-9	39*	0
C=CC[C@@H](Cc1ccc(F)cc1)C(=O)OC[C@H]1CCCN1C(=O)[C@H](CC=C)CC(=O)NCCO	-2	4	14*	10	4	-4	4	0
CC(=O)Nc1ccc(N/C(N)=N/c2nc(C)cc(C)n2)cc1	24	-3	2	-7	15	-11	.	.
COc1cc(/C=C2\CC/C(=C\c3cc(OC)c(OC)c(OC)c3)C2=O)cc(OC)c1OC	-1	-7	-5	0	25	-8	.	.
N#CC(C#N)=C(Nc1ccc(F)cc1)SCc1cccc(F)c1	36	13	91*	36	27	24	35*	0
SMILES	LRH-1 inv ag	NCOA2 inhibitor	GalR3 antagonist	COUP-TFII inh	NCOA3 inh	SRC1 inh	GalR3 antag conf	CNG parental
COC(=O)C1CCCCN1C(=O)c1cc(COc2cccc3cccnc23)on1 (stereo not drawn)	0	-12	1	-9	22	6	.	.
CCCN1C(=O)c2[nH]nc(-c3cc(Cl)c(C)cc3O)c2C1c1ccc(O)c(OC)c1 (stereo not drawn)	-11	-12	20*	-11	-21	-27	4	0
COC(CNS(=O)(=O)c1ccc(S(=O)(=O)N2CCCC2)cc1)OC	10	2	13*	2	11	12	7	0
CCc1nc2ccc(C(=O)Nc3ccc4c(c3)OCC(=O)N4)cn2c1N(CC)CCOC	-4	-45	15*	-28	8	13	11	0
CC(=O)Nc1nc(C(F)(F)F)cs1	1	7	0	-2	11	8	.	.
O=C(COc1ccc2c(c1)oc(=O)c1ccccc12)NC(Cc1ccc(Cl)cc1)C(=O)O (stereo not drawn)	-4	0	26*	-7	-4	2	4	0
CN(C)CCCNC(=O)C(=O)Nc1cc2c3c(c1)CCC(=O)N3CCC2	19	-10	2	0	-16	5	.	.
COc1ccc(-n2nc(C(=O)O)c3ccccc3c2=O)cc1	4	1	-5	20	-2	-13	.	.
Nc1ncnc2c1ncn2[C@@H]1O[C@H](C(=O)NS(=O)(=O)c2ccccc2[N+](=O)[O-])[C@@H](O)[C@H]1O	26	4	39*	-18	-13	9	27*	0
CC(C)[C@@H]1CC[C@@H](C)c2c(-c3ccccc3)n[nH]c21	15	4	-5	1	23	8	.	.
O=C(O)c1ccccc1C(=O)OCCc1cc2ccccc2c(=O)o1	3	0	-2	-13	-12	-4	.	.

From PubChem BioAssay
